# Source: ChEMBL document CHEMBL3988442, “University of Dundee, Small-Polar-MMV Screening Library” (2021)
# About 13,000 (27%) of roughly 48,000 compounds showed an effect of 50% or more. This is one part of the list.
# System: Wolbachia pipientis
# Test: Anti-Wolbachia Cell-Based Screen
# Type: functional
# Parameters: scale not given: in the data most compounds retested in dose-response had high values
# Conditions: 5 µM
row,Compound,Percent Effect [%]
1,Cc1cc2n(n1)CC(CNCCc1cnn(C)c1)CN2 (stereo not given),-15.02
2,CC(=O)N1CCCN(C(=O)CCc2c(C)noc2C)CC1,-13.07
3,O=C(N1CCCC1)N1CCC2(CC(=O)N(c3ccc4c(c3)OCO4)C2)C1 (stereo not given),-19.45
4,CCC[C@H]1CN(CCS(C)(=O)=O)C[C@@H]1NC(=O)c1cccnn1,3.679
5,Cc1cccc(S(=O)(=O)N2CSCC2C(=O)NC(C)(C)C)c1 (stereo not given),-10.25
6,CN1CC2(CNCCN(C(=O)Nc3ccccc3)C2)CC1=O.O=C(O)C(F)(F)F (stereo not given),-22.36
7,CC(NC(=O)NCC1(c2ccc(F)cc2)CC1)c1nncn1C (stereo not given),98.23
8,CC(C)c1cc(N2CCC(CCC(=O)NC3CC3)CC2)n2nccc2n1,7.052
9,CCN(CC)S(=O)(=O)N1CCC(c2nccn2Cc2ccccn2)CC1,1.2
10,Cc1nc(C)n(C2CCCN(C(=O)c3nc(C)n4ccccc34)C2)n1 (stereo not given),-12.32
11,CC(C)N1CCc2ncn(C)c2C1C(=O)N1CCOCC1.O=C(O)C(F)(F)F (stereo not given),-11.58
12,O=C(Cc1cccc(O)c1)NCCCNC(=O)c1cccc(F)c1,107.1
13,Cc1ccc(CNC(=O)N(Cc2ccccc2F)C2CC2)cn1,-4.204
14,CS(=O)(=O)NCC1CCCN(C(=O)Nc2cccc3ccccc23)C1 (stereo not given),98.14
15,CCn1cnnc1CNC(=O)NCC(c1cccs1)N1CCCC1 (stereo not given),-4.375
16,O=C(O)C(F)(F)F.O=C(O)[C@]12CCCN(Cc3cccs3)C[C@H]1CN(c1ncccn1)C2,1.756
17,CCCc1n[nH]c(C2CN(CCNC3CCCCC3)CCO2)n1 (stereo not given),8.814
18,COc1ccccc1OCC(=O)Nc1ncccc1OC(F)F,-1.305
19,CC1=N[C@@]2(CC[C@@H]3CN(S(=O)(=O)CC(C)C)C[C@@H]32)C(=O)N1C,16.54
20,Cc1ccsc1C1CCCCCN1Cc1cn(C)nc1C (stereo not given),87.45
21,CN1CC(c2ccccc2)CC12CCN(C(=O)c1c(Cl)cnn1C)CC2 (stereo not given),11
22,Cc1ccc(NCc2cn3c(n2)CN(Cc2ccoc2)CC3)nn1.O=C(O)C(F)(F)F.O=C(O)C(F)(F)F,8.385
23,COCCn1nc(C(=O)N2CCN(C)CC2C)ccc1=O (stereo not given),-13.53
24,Cc1ccc(CN(Cc2ccccn2)C(=O)C2CCCCCN2C)s1 (stereo not given),-49.91
25,COC(=O)c1ccc(S(=O)(=O)NCC(C)(O)c2cccs2)cc1 (stereo not given),-7.069

row,Compound,Percent Effect [%]
1,Cc1nc(CCC(N)=O)cc(C2CCCCN2S(C)(=O)=O)n1 (stereo not given),110.4
2,O=C(C1CC1)N1CC[C@H](c2nnc(-c3ccccc3F)o2)C1,-4.544
3,CN(CCc1ncnn1C1Cc2ccccc2C1)C1CCS(=O)(=O)C1 (stereo not given),86.57
4,Cc1nc(C)n(Cc2cccc(NC3CCN(C)C3=O)c2)n1 (stereo not given),-8.315
5,Cc1nnc(SCCC(=O)N(C)Cc2c(F)cccc2Cl)[nH]1,13.01
6,Cc1cc(N(C)CCn2ccnc2C)n2nccc2n1,3.132
7,CCC(C(=O)NC)N(c1cccc(C)c1)S(C)(=O)=O (stereo not given),11.36
8,CNC(=O)CCNC(=O)c1ccccc1N1CCOCC1,-6.711
9,COCCNc1nc(-c2ccc(S(=O)(=O)N3CCCCC3)cc2)cs1,16.68
10,CC(C)c1cc(C(=O)NCCn2nnc3ccccc32)no1,-3.58
11,Cc1nnc(N2C[C@H](OCC3CCCC3)[C@H]3OCCC[C@H]32)s1.O=C(O)C(F)(F)F,-7.444
12,O=C(O)C(F)(F)F.O=C([C@H]1C[C@@H]2CCN(C3CCOCC3)C[C@H]2O1)N1CCCC1,103.9
13,CC(C)OCCCNC(=O)CN(c1ccc(F)c(F)c1)S(C)(=O)=O,109.3
14,CC(C)NC(=O)CN(C1CC1)C(C)C1CC1 (stereo not given),-3.628
15,CCN(C1CCN(C(=O)c2cccc(Cl)c2)CC1)S(C)(=O)=O,6.766
16,CC1(C)CC(C(=O)N2CCC3(CCC(=O)N(C4CC4)C3)CC2)CCO1 (stereo not given),-18.18
17,O=C(c1cc(C2CC2)on1)N1CC[C@]2(C[C@H](Oc3cccnc3)CO2)C1,-8.078
18,O=C(C1CCCC1)N1CCC(C2CCN(Cc3ccc(Cl)cc3)C2)CC1 (stereo not given),14.43
19,CN1CCC2(CC1)CN(Cc1ccc(C3CCCCO3)o1)CCCN2C (stereo not given),6.017
20,CC1COCCN1C(=O)NCCCn1ccnc1 (stereo not given),-6.702
21,N#Cc1ccsc1NC(=O)CCN1CCn2c(nnc2C2CC2)C1,113.3
22,CCCn1cc(-c2ccnc(NC3CCc4ccccc4C3)n2)c(C)n1 (stereo not given),0.5444
23,CCCNC(=O)CN1CCC(C(=O)Nc2cnn(CC)c2)CC1,2.919
24,CN(C)C(=O)N1CCCC2(CCN(Cc3ccc(Cl)c(F)c3)C2)C1 (stereo not given),2.484
25,Cn1ccnc1-c1noc(NCc2ccc(Cl)cc2)n1,9.491

row,Compound,Percent Effect [%]
1,COCCOc1ccnc(-c2noc([C@@H]3CCCN3C)n2)c1,-6.49
2,Cc1cc(CCC2CN(CC3(O)CCCCC3)CCO2)ncn1 (stereo not given),116.4
3,CC(Cn1cccn1)NC(=O)NCc1cccnc1OC1CCCC1 (stereo not given),11.91
4,COCCN(CC(C)C)c1cc(C)ncn1,0.855
5,Cc1noc(C)c1C(=O)N1CCC2(CC(N(C)c3ccncn3)C2)C1 (stereo not given),121.5
6,CCc1nc(N2CCCC(CCCOC)C2)c2cnn(C)c2n1 (stereo not given),108.6
7,Cc1n[nH]cc1CNC1(Cc2ccc(Br)cc2)CCCCC1,13.31
8,CN1CCN(Cc2ccncc2)C(=O)C12CCN(c1nccs1)CC2.O=C(O)C(F)(F)F.O=C(O)C(F)(F)F,-19.3
9,CC(C(=O)Nc1ccc(N2CCOCC2)nc1)n1cncn1 (stereo not given),104.2
10,Cc1nccc([C@@H]2C[C@@H]3CCN(S(C)(=O)=O)C[C@H]3O2)n1,-4.62
11,O=C(NCCCOc1cccnc1)c1cn(Cc2ccccc2F)nn1,-6.028
12,Cc1nc(C)c(C(=O)N2CCCc3c(F)ccc(F)c32)o1,-4.238
13,Cc1cccc(CN2CC[C@H]3CO[C@H](CNC(=O)N(C)C)[C@H]3C2)c1.O=C(O)C(F)(F)F,-5.522
14,O=C1CC(c2ncc(-c3ccc4c(c3)OCCO4)[nH]2)CN1C1CCCC1 (stereo not given),12.43
15,Cc1cc(CCC(=O)N(C)C)nc(C2CCCCN2)n1.Cl.Cl (stereo not given),123.4
16,CC1CCN(CCNC(=O)C2CCN(C(=O)C3CC3)CC2)CC1,7.892
17,Cc1noc(CN(Cc2ccc3c(c2)OCCO3)Cc2ccco2)n1,-7.452
18,COc1ccc([C@@H]2CN(C(=O)CS(C)(=O)=O)C[C@H]2NC(C)=O)cc1,-2.286
19,O=C(NCCN1CCOCC1)c1cc2c(s1)CCN2Cc1cccnc1,-4.667
20,COc1ccccc1-c1ccccc1CC1(C(=O)O)CCNCC1,100.9
21,COCC(=O)N[C@H](C(=O)NC(C)c1cccc(C)c1C)C(C)C (stereo not given in full),4.041
22,O=C(CSC1CCc2ccccc2NC1=O)NCCc1ccco1 (stereo not given),9.555
23,Cc1ncc(CNC2CCCN(Cc3noc(C4CC4)n3)C2)s1 (stereo not given),-12.11
24,CN(C)c1ccc(CCCNC(=O)Nc2ccc(C#N)cc2)cc1,14.16
25,O=C(CNc1ccc(OC2CCOC2)cc1)NCc1ccc(F)cc1 (stereo not given),77.11

row,Compound,Percent Effect [%]
1,CC(Nc1cccc(COCc2ccco2)c1)C(=O)NC(N)=O (stereo not given),118
2,Cc1cc(F)c2c(c1)CCCN2Cc1cc(=O)n(C)c(=O)n1C,117.6
3,Cc1nn(CCO)c(C)c1CNC1CCc2c(F)cccc21 (stereo not given),1.037
4,O=C(NCc1ccc2c(c1)OCCO2)N1CCC(CO)CC1,-3.134
5,NC(=O)C1CCCN(Cc2ccc(C(=O)Nc3cnns3)cc2)C1 (stereo not given),103.7
6,Clc1cnccc1N1CCCOCC1,1.077
7,CC(c1ccccn1)N(C)Cc1cccc(C(=O)Nc2nccn2C)c1 (stereo not given),66.38
8,Cc1ncncc1C(=O)N1CCCN(Cc2cnn(C(C)C)c2)CC1,-23.75
9,CCOc1cc(CNC(=O)NCc2nc(C)c(C)s2)ccn1,-14.7
10,Cn1c(C2CC2)nc2cc(NC(=O)C3CCOC3)ccc21 (stereo not given),-8.416
11,CC(C)c1noc(CC[C@@H]2CCCN3CCCC[C@H]23)n1,17.3
12,Cc1cc(C2CCCN2Cc2nc(-c3ccco3)no2)on1 (stereo not given),9.843
13,C1=CCN(c2nc(CC3CC3)nc3c2CCN(C2CCOCC2)CC3)C1,-5.944
14,COc1cc2nc(C)n(CC(=O)O)c(=O)c2cc1OC,17.35
15,O=C(O)C(F)(F)F.c1ccc(N2CCOC3(CCCN(c4nncs4)C3)C2)nc1 (stereo not given),-13.18
16,Cc1cnn(C2CCCN(C(=O)CN(C)c3cnccn3)C2)c1 (stereo not given),6.201
17,COCc1noc(CNc2nc(C3CCCC3)nc3c2CCNCC3)n1,-2.329
18,CC(O)(CCc1ccccc1)CNC(=O)c1cccs1 (stereo not given),-8.464
19,Cc1cc(NC(=O)C(C)N2CCN(c3nccs3)CC2)on1 (stereo not given),-1.934
20,CN(Cc1cccnc1N)Cc1cccc2ncccc12,108.3
21,CCN1CCn2c(C)cnc2C12CCN(C(=O)NCC(C)C)CC2.O=C(O)C(F)(F)F,99.78
22,CN1CCN(C(=O)N2C[C@H]3CC[C@@H]2CN(Cc2ccccc2)C3)CC1,-20.32
23,O=C(O)C(F)(F)F.O=C(O)C(F)(F)F.O=C(O)C(F)(F)F.c1cc(CN2CCOCC3(C2)CN(Cc2nccs2)CCO3)ccn1 (stereo not given),-17.66
24,CN(C)[C@@H]1CO[C@H](CNC(=O)c2ccccc2)[C@H]1O,9.178
25,O=C1OCCN1CC(=O)N1C[C@H]2CC[C@@H]1CN(C(=O)c1ccccn1)C2,-8.504
